In PubChem BioAssay (EPA / NIEHS):
Results filed as inconclusive are left out. More than one record can exist for a structure, and the calls need not agree. Active and inactive are the calls of the source. How the source made its calls, unless noted: active means hit-call score of the fitted dose curve at least 0.9, where 1 is the maximum; inactive means score below 0.9.

Columns and labels:
[1] = ATG_PBREM_CIS: Attagene CIS-FACTORIAL HepG2 Assay for human Phenobarbital-responsive Enhancer Module (PBREM) (AID 2282955); details: HepG2 PBREM cis-reporter, Attagene multiplexed transcription; actives raise or lower the signal
Method in brief: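 Fluorescence of labelled reporter cDNA fragments, resolved by capillary electrophoresis, gives mRNA induction in transfected HepG2 cells treated for 24 h; DMSO serves as negative control and baseline.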

[2] = biological target: Paired box protein Pax-6 (Homo sapiens) (UniProt P26367); assay: ATG_Pax6_CIS: Attagene CIS-FACTORIAL HepG2 Assay for human Paired Box 6 (PAX6) (AID 2282956); details: HepG2 CIS-FACTORIAL PAX6 reporter transcription, RNA readout; actives raise or lower the signal
Sequence of Paired box protein Pax-6 (Homo sapiens) (P26367 whole entry, looked up): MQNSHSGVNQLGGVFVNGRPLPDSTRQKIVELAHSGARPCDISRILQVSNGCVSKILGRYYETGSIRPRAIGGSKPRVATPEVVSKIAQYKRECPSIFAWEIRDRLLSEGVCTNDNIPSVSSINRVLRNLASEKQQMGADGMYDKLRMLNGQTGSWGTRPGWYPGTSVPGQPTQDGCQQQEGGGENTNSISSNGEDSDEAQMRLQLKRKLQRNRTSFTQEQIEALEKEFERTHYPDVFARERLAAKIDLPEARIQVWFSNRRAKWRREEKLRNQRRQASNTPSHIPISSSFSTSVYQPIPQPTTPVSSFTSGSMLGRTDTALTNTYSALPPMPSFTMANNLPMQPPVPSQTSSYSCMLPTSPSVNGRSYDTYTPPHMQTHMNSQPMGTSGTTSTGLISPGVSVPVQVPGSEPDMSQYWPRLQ
Method in brief: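 Read-out is reporter transcript level, measured by RT-PCR with fluorescent primer extension and capillary electrophoresis after 24 h dosing of transfected HepG2 cells. Activity in either direction fitted relative to DMSO control.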

[3] = ATG_PXRE_CIS: Attagene CIS-FACTORIAL HepG2 Assay for human Pregnane X Receptor Element (PXRE) (AID 2282957); details: HepG2 Attagene CIS-FACTORIAL PXRE reporter, mRNA; actives raise or lower the signal
Method in brief: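 Fluorescent capillary electrophoresis of amplified reporter cDNA gave the signal, collected 24 h after dosing HepG2 cells that held transfected cis-element reporter constructs.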

[4] = ATG_PPRE_CIS: Attagene CIS-FACTORIAL HepG2 Assay for human Peroxisome Proliferator-activated Response Element (PPRE) (AID 2282958); details: HepG2 PPRE cis-element reporter, Attagene transcription factor profiling; actives raise or lower the signal
Method in brief: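 Cells are first transfected transiently with the multiplexed reporter library, then dosed for 24 h. Total RNA is reverse-transcribed, amplified, fluorescently end-labeled and HpaI-cut before capillary electrophoresis; activity is fitted bidirectionally against DMSO controls.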

[5] = ATG_RORE_CIS: Attagene CIS-FACTORIAL HepG2 Assay for human RAR-related Orphan Receptor Element (RORE) (AID 2282959); details: HepG2 Attagene cis-factorial RORE reporter, mRNA; actives raise or lower the signal
Method in brief: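 Cells were HepG2 carrying transfected cis-regulated reporter constructs, dosed for 24 hours. Total RNA was reverse-transcribed and reporter cDNA amplified, fluorescently labeled and sized by capillary electrophoresis. Activity was fitted bidirectionally relative to DMSO.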

[6] = biological target: Transcription factor Sp1 (Homo sapiens) (UniProt P08047); assay: ATG_Sp1_CIS: Attagene CIS-FACTORIAL HepG2 Assay for human Specificity Protein 1 (Sp1) (AID 2282961); details: HepG2 Sp1 cis-reporter transcription, actives raise or lower the signal
Sequence of Transcription factor Sp1 (Homo sapiens) (P08047 whole entry, looked up): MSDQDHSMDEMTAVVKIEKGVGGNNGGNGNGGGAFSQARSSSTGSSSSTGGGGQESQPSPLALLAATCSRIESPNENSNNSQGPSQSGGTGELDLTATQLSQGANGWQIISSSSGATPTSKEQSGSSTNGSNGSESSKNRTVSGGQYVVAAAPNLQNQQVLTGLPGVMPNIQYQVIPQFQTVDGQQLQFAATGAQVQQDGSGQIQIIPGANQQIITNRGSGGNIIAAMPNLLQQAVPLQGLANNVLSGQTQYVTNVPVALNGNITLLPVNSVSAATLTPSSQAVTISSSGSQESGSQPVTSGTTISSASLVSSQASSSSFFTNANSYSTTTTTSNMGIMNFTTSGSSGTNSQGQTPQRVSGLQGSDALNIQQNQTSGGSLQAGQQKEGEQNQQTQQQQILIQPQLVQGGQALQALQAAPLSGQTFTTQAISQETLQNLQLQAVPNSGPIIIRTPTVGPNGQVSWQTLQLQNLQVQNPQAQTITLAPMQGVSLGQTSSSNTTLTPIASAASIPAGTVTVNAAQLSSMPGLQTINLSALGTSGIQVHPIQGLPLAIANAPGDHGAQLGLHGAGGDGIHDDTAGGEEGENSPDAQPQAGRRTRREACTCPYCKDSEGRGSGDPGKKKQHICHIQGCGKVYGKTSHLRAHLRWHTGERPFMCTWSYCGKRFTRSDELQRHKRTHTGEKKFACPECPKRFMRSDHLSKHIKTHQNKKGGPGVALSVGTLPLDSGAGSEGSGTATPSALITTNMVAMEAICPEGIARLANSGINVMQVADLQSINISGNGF
Method in brief: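 Endogenous Sp1 activity was gauged in human liver HepG2 cells bearing transfected reporter units under a cis-regulating promoter. After 24 h dosing, reporter mRNA was quantified by RT-PCR with capillary electrophoresis, and activity fitted bidirectionally versus DMSO.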

[7] = ATG_SREBP_CIS: Attagene CIS-FACTORIAL HepG2 Assay for human Sterol Regulatory Element Binding (SREBP) (AID 2282962); details: HepG2 Attagene cis-factorial SREBP reporter, mRNA; actives raise or lower the signal
Method in brief: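 Endogenous SREBP activity read as cis-element-driven reporter transcript in transiently transfected HepG2, 24 h post-dosing; quantified via RT-PCR plus capillary electrophoresis of fluorescent fragments. Gain or loss of signal fitted relative to DMSO baseline.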

[8] = biological target: Signal transducer and activator of transcription 3 (Homo sapiens) (UniProt P40763); assay: ATG_STAT3_CIS: Attagene CIS-FACTORIAL HepG2 Assay for human Signal Transducer and Activator of Transcription 3 (STAT3) (AID 2282963); details: HepG2, Attagene cis-factorial STAT3 reporter transcription; actives raise or lower the signal
Sequence of Signal transducer and activator of transcription 3 (Homo sapiens) (P40763 whole entry, looked up): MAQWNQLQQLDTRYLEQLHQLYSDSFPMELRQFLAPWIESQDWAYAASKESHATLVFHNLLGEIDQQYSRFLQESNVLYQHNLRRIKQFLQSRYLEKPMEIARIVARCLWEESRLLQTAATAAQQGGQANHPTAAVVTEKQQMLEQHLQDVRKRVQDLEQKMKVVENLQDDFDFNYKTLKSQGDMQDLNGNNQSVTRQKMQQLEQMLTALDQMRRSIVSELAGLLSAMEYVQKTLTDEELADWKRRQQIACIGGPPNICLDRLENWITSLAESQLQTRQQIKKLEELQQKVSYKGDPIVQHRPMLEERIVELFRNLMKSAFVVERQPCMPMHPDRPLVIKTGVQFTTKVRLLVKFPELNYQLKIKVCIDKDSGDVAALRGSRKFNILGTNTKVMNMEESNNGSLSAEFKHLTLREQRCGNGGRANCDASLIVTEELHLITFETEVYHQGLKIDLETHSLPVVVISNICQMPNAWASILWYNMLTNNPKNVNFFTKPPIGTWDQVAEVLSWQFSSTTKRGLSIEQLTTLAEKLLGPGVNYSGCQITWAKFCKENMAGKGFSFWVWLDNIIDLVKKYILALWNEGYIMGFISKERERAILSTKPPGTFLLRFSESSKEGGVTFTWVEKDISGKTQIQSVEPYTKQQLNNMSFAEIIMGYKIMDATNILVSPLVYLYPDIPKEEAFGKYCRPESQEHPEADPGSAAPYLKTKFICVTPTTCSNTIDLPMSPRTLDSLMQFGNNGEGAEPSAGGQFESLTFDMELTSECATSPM
Method in brief: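 Uses human liver HepG2 transiently carrying cis-regulated reporter transcription units. Following 24 h dosing, reporter mRNA induction was detected by RT-PCR and capillary electrophoresis, analysed bidirectionally versus DMSO.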

[9] = ATG_TA_CIS: Attagene CIS-FACTORIAL HepG2 Assay for human TA Basal Promoter (AID 2282964); details: HepG2 Attagene CIS-factorial TA basal promoter reporter; actives raise or lower the signal
Method in brief: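 HepG2 cells transiently transfected with multiplexed cis-promoter reporter units, dosed 24 h. Reporter mRNA measured by RT-PCR, 6-FAM labelling, HpaI digestion and capillary electrophoresis; bidirectional fit versus DMSO baseline, serving as background control.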

[10] = ATG_TCF_b_cat_CIS: Attagene CIS-FACTORIAL HepG2 Assay for human T-Cell-Factor with beta-catenin (TCF/b-cat) (AID 2282965); details: HepG2 TCF/beta-catenin cis-reporter transcription, actives raise or lower the signal
Method in brief: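 In this cis-format system, transfected HepG2 cells report endogenous transcription factor activity. Readout after 24 h exposure is reporter transcript abundance from RT-PCR and capillary electrophoresis, analysed for gain or loss of signal versus DMSO.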

[11] = ATG_TAL_CIS: Attagene CIS-FACTORIAL HepG2 Assay for human TAL Basal Promoter (AID 2282966); details: HepG2 Attagene cis-factorial TAL promoter reporter; actives raise or lower the signal;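 further: background control endpoint measuring basal TAL promoter reporter mRNA not a specific factor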
Method in brief: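 Transiently transfected HepG2 (cis-regulated reporter units), 24 h treatment, mRNA read by fluorescent CE after RT-PCR; bidirectional fit, DMSO baseline.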

[12] = ATG_TGFb_CIS: Attagene CIS-FACTORIAL HepG2 Assay for human Transforming Growth Factor (TGF) (AID 2282967); details: HepG2 Attagene CIS TGFb reporter, mRNA transcription; actives raise or lower the signal
Method in brief: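 HepG2 cells transiently transfected with cis-promoter-driven multiplexed reporter units; 24 h compound exposure. Reporter mRNA measured by RT-PCR, 6-FAM labeling, HpaI digestion and capillary electrophoresis; bidirectional fit versus DMSO baseline.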

[13] = biological target: Nuclear receptor subfamily 1 group I member 3 (Homo sapiens) (UniProt Q14994); assay: ATG_CAR_TRANS: Attagene TRANS-FACTORIAL HepG2 Assay for human Constitutive Androstane Receptor (CAR) (AID 2282969; active means hit-call score of the fitted dose curve at least 0.9, where 1 is the maximum;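 further: activators raise reporter mRNA above DMSO so AC50 marks induction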); details: HepG2 Attagene TRANS-FACTORIAL CAR reporter
Sequence of Nuclear receptor subfamily 1 group I member 3 (Homo sapiens) (Q14994 whole entry, looked up, the tested form may be a part): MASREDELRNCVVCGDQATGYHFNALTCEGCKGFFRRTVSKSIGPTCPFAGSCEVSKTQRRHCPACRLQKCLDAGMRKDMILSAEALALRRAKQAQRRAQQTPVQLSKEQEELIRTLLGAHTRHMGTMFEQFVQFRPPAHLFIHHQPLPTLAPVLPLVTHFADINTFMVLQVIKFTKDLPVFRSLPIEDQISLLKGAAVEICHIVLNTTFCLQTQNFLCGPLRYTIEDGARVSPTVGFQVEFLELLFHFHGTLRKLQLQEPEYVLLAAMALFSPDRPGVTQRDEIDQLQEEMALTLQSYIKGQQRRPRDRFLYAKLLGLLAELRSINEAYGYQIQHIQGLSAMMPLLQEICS
Method in brief: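 Steps: transient transfection of HepG2 with multiple GAL4-UAS reporter units; 24 h compound incubation; RNA isolation, RT-PCR, 6-FAM primer extension, HpaI digest; capillary electrophoresis. Gain-of-signal relative to DMSO negative control.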

[14] = biological target: Estrogen receptor (Homo sapiens) (UniProt P03372); assay: ATG_ERa_TRANS: Attagene TRANS-FACTORIAL HepG2 Assay for human Estrogen Receptor alpha (ERa) (AID 2282970; active means hit-call score of the fitted dose curve at least 0.9, where 1 is the maximum); details: HepG2 Attagene TRANS ERa GAL4 reporter, mRNA
Sequence of Estrogen receptor (Homo sapiens) (P03372 whole entry, looked up, the tested form may be a part): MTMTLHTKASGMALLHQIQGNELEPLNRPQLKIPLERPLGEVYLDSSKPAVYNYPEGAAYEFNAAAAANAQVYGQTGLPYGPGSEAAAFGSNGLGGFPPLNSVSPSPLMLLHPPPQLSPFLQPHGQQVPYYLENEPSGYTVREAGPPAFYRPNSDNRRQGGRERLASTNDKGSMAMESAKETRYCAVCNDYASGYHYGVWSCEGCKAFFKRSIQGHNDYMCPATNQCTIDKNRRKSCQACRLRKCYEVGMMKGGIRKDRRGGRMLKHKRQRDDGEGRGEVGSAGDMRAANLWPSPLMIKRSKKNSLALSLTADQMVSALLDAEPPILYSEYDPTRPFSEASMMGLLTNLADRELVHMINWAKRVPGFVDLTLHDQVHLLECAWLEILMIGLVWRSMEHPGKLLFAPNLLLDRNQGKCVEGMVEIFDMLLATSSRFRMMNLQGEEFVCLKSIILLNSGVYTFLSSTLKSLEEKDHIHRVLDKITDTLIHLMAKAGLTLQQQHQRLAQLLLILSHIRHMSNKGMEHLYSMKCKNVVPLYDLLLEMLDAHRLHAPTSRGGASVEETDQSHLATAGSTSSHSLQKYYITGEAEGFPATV
Method in brief: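 One of 30 multiplexed endpoints from a HepG2 TRANS system, this one reports ERa-Gal4-driven reporter mRNA. Transcripts were quantified 24 hours post-dosing by fluorescent RT-PCR and capillary electrophoresis, with activity scored as induction over DMSO.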

[15] = biological target: X-box-binding protein 1 (Homo sapiens) (UniProt P17861); assay: ATG_Xbp1_CIS: Attagene CIS-FACTORIAL HepG2 Assay for human X-box Binding Protein 1 (XBP1) (AID 2282972); details: HepG2 XBP1 cis-element reporter, Attagene multiplex; actives raise or lower the signal
Sequence of X-box-binding protein 1 (Homo sapiens) (P17861 whole entry, looked up): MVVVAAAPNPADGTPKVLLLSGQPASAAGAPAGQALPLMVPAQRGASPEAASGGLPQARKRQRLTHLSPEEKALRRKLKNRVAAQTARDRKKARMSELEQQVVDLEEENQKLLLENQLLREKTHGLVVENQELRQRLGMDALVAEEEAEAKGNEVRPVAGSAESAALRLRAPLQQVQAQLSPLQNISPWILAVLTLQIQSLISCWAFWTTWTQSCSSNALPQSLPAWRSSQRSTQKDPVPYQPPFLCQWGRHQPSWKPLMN
Method in brief: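 Reporter transcripts were quantified by RT-PCR with fluorescent primer extension and capillary electrophoresis after 24 h chemical exposure. Cells: transiently transfected HepG2 carrying cis-regulated reporter constructs; data fitted bidirectionally relative to DMSO.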

[16] = ATG_Sox_CIS: Attagene CIS-FACTORIAL HepG2 Assay for human SRY-box transcription factor (SOX) (AID 2282960); details: HepG2 Attagene cis-factorial SOX reporter, mRNA; actives raise or lower the signal
Method in brief: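 Transient MRTU transfection of HepG2; 24 h compound incubation; TriZol RNA, oligo(dT) RT, PCR, 6-FAM primer extension, HpaI cut, CE. Bidirectional fit, DMSO = baseline.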

[17] = ATG_VDRE_CIS: Attagene CIS-FACTORIAL HepG2 Assay for human Vitamin D Receptor Element (VDRE) (AID 2282968); details: HepG2 VDRE cis-reporter transcription, actives raise or lower the signal
Method in brief: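 Transfected HepG2 reporter cells, chemical treatment 24 h. RNA isolated, cDNA amplified with reporter-specific primers, products analysed by capillary electrophoresis. Endpoint fitted in both directions versus DMSO.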

[18] = ATG_M_19_TRANS: Attagene TRANS-FACTORIAL HepG2 Assay for M19 Transcription Factor (Internal Marker) (AID 2282974; active means hit-call score of the fitted dose curve at least 0.9, where 1 is the maximum); details: HepG2 Attagene TRANS-FACTORIAL M19 internal marker reporter
Method in brief: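 Cells: human HepG2, transiently transfected with multiplexed reporter transcription units. Exposure: 24 h. Detection: RT-PCR of reporter mRNA with capillary electrophoresis. Analysis: gain-of-signal vs DMSO.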

CC(=O)CCc1ccc2c(c1)OCO2
outcome [1]: inactive
outcome [2]: inactive
AC50 [3]: 27.9 µM (active)
outcome [4]: inactive
outcome [5]: inactive
outcome [6]: inactive
outcome [7]: inactive
outcome [8]: inactive
outcome [9]: inactive
outcome [10]: inactive
outcome [11]: inactive
outcome [12]: inactive
outcome [13]: inactive
outcome [14]: inactive
outcome [15]: inactive

CCCCN(CCCC)N=O
outcome [2]: inactive
AC50 [3]: 42.7 µM (active)
outcome [5]: inactive
outcome [6]: inactive
outcome [7]: inactive
outcome [8]: inactive
outcome [9]: inactive
outcome [10]: inactive
outcome [12]: inactive
outcome [14]: inactive
outcome [15]: inactive

O=C(O)CF
outcome [2]: inactive
AC50 [3]: 100 µM (active)
outcome [3]: inactive
outcome [5]: inactive
outcome [16]: inactive
outcome [6]: inactive
outcome [7]: inactive
outcome [8]: inactive
outcome [9]: inactive
outcome [10]: inactive
outcome [11]: inactive
outcome [12]: inactive
outcome [17]: inactive
outcome [15]: inactive
outcome [18]: inactive

O=P(Oc1ccccc1)(Oc1ccccc1)Oc1ccccc1
outcome [1]: inactive
AC50 [2]: 33.4 µM (active)
AC50 [3]: 8.63 µM (active)
outcome [4]: inactive
outcome [16]: inactive
outcome [6]: inactive
AC50 [7]: 16.7 µM (active)
outcome [8]: inactive
AC50 [9]: 42 µM (active)
outcome [10]: inactive
outcome [11]: inactive
outcome [12]: inactive
AC50 [17]: 7.17 µM (active)
outcome [13]: inactive
outcome [14]: inactive
AC50 [15]: 49.4 µM (active)
outcome [18]: inactive

c1ccc(OP(Oc2ccccc2)Oc2ccccc2)cc1
outcome [1]: inactive
outcome [2]: inactive
AC50 [3]: 39.7 µM (active)
outcome [5]: inactive
outcome [16]: inactive
outcome [6]: inactive
outcome [7]: inactive
outcome [8]: inactive
outcome [9]: inactive
AC50 [10]: 100 µM (active)
outcome [11]: inactive
outcome [12]: inactive
outcome [17]: inactive
outcome [13]: inactive
AC50 [14]: 74.9 µM (active)
outcome [15]: inactive
outcome [18]: inactive

CCOc1ccc(C(C)(C)COCc2cccc(Oc3ccccc3)c2)cc1
outcome [1]: inactive
outcome [2]: inactive
AC50 [3]: 1.93 µM (active)
outcome [4]: inactive
outcome [5]: inactive
outcome [6]: inactive
outcome [7]: inactive
outcome [8]: inactive
outcome [9]: inactive
outcome [10]: inactive
outcome [12]: inactive
AC50 [17]: 5.77 µM (active)
outcome [13]: inactive
outcome [14]: inactive
outcome [15]: inactive
outcome [18]: inactive

Nc1cc2c3c(c1)C(c1ccccc1)=N[C@@H](NC(=O)c1cccnc1)C(=O)N3CC2
AC50 [1]: 41.9 µM (active)
outcome [2]: inactive
AC50 [3]: 26.5 µM (active)
outcome [4]: inactive
AC50 [5]: 17.5 µM (active)
outcome [6]: inactive
AC50 [7]: 66.8 µM (active)
outcome [8]: inactive
outcome [9]: inactive
outcome [10]: inactive
outcome [12]: inactive
AC50 [17]: 38.4 µM (active)
outcome [13]: inactive
outcome [14]: inactive
AC50 [15]: 92.1 µM (active)
